# Bioassay records as filed in PubChem.
# This is a sample that favours compounds with a hit; in the whole collection about 21% have one here.
# CYP2C19 inh: blockers of cytochrome P450 2C19 activity – biochemical, luminescence, ADME assay, primary screen; 21% of 96,000 active; P33261; AID 778, 2007; inhibition, % at 5 µM; CYP2C19 Supersomes, luciferin-H EGE luminescence, 30 min;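 active means CYP2C19 inhibition above a set limit at 5 µM in the primary screen, cut at about 50% in these data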;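 further: plate controls were negative control wells for no effect and 2.5 mM tranylcypromine positive control for full effect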
# Target sequence (P33261 whole entry, looked up): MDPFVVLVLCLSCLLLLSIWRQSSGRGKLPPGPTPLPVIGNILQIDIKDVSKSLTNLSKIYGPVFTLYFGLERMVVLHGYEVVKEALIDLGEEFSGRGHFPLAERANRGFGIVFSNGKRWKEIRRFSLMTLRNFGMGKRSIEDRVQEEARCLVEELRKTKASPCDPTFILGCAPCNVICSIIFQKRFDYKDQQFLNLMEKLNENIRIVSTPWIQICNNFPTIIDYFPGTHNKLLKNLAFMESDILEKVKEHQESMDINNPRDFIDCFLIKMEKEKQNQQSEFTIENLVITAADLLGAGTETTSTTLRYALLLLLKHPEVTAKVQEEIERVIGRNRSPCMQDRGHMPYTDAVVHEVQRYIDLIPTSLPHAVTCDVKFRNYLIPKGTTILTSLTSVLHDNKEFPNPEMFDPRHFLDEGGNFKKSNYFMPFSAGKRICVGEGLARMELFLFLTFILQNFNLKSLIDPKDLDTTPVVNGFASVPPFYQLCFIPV
# MRP1 act: H69AR viability gain despite doxorubicin, primary screen, MRP-1 activator project, H69AR cells, CellTiter-Glo | viability rescue | viability increase, % at 10 µM | 0.61% of 140,000 active | AID 799, 2007;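 active means viability gain under doxorubicin at or above a set limit, the compound median plus 3 SD, cut at about 4.7% in these data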;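 further: MRP-1 overexpressing cells given doxorubicin 25 µM after compound pretreatment; 18-22 h compound pretreatment then 72 h with doxorubicin before readout; 0% = doxorubicin-only wells and 100% = vehicle-treated cells without doxorubicin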
# MRP resist rev: reversal of MRP1-mediated doxorubicin resistance, primary screen, H69AR cells, doxorubicin co-treatment; AID 602, 2007; H69AR cells + 2 uM doxorubicin, CellTiter-Glo, 72 h; differential viability (reversal), % at 10 µM; 0.04% of 85,000 active;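 active means viability drop by adding the cancer drug above about 55%, with treated viability meeting a 40% cutoff, limit read from the data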;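 further: viability without doxorubicin minus viability with 2 µM doxorubicin for each compound; larger differential means the compound sensitizes cells more to doxorubicin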
# CYP2C9 activ: human CYP2C9 activators, primary screen, biochemical, luminescence; recombinant CYP2C9, luciferin-H conversion; stronger effect = higher value; factor 1 = untreated enzyme, 0 = blocked; activation factor at 5 µM; 1.4% of 96,000 active;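 active means activation factor of 2 or more for CYP2C9 at a 5 µM dose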;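 further: 0 = sulfaphenazole-blocked wells and 1 = vehicle-only wells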
# CYP2C19 activ: human CYP2C19 activators, primary screen, biochemical, luminescence; 96,000 tested, under 10 active; activation factor at 5 µM; AID 1025, 2008; recombinant CYP2C19, luciferin-H EGE luminescence; stronger effect = higher value; 0 = fully inhibited enzyme, 1 = untreated enzyme; Cytochrome P450 2C19 (Homo sapiens), P33261;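 active means activation factor of at least 2 at 5 µM in the primary screen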;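 further: 0 = wells with 2.5 mM tranylcypromine and 1 = vehicle-only wells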
# CYP2C9 inh: blockers of cytochrome P450 2C9 activity – biochemical, luminescence, ADME assay, primary screen | CYP2C9 Supersomes, luciferin-H conversion | AID 777, 2007 | inhibition, % at 5 µM | P11712 | 20% of 96,000 active;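 active means blocking of liver enzyme CYP2C9 beyond about 50% at 5 µM, limit read from the data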
# Active calls of the source: *; . = no result given.
SMILES,CYP2C19 inh,MRP1 act,MRP resist rev,CYP2C9 activ,CYP2C19 activ,CYP2C9 inh
CCNC(=O)/C=C1\NC(C)(C)Cc2c1ccc1ccccc21,83.4*,-2.1,6.4,0.1,0.2,90.3*
CC(SCc1ccccc1)C(=O)NN=C1CCN(C)CC1 (stereo unspecified),10.6,-0.9,.,1.1,0.9,-9.3
CCn1nnc(-c2ccccc2NC(=O)c2cc(OC)c(OC)c(OC)c2)n1,36.5,-1.4,-30.7,0.1,0.6,93.3*
COc1ccccc1OCC(=O)OC/C(O)=C(\C#N)c1nc2ccccc2[nH]1,.,-2.0,.,.,.,.
COc1ccc(-c2nc(-c3ccncc3)no2)cc1OC,88.2*,-2.2,-3.9,0.4,0.1,59.5*
Cc1cc(NC(=O)c2c(F)cccc2Cl)n(-c2nc3ccccc3[nH]2)n1,86.4*,-3.7,-36.2,0.1,0.1,94.8*
Cc1ccc(CC(=O)N2CCC(c3nc4c(nnn4Cc4ccccc4)c(=O)[nH]3)CC2)cc1,.,-4.0,8.5,.,.,.
CCCCCn1c(CN2CCCCC2CC)nc2c1c(=O)n(C)c(=O)n2C (stereo unspecified),-1.8,.,22.9,0.9,1,7.6
COc1ccccc1CNC(=O)Cc1ccc(Br)cc1,.,-3.5,.,.,.,.
Cc1nnc(-c2cnn(C)c2N)n1Cc1cccc(Cl)c1,8.7,-0.9,15.7,1,0.9,3.7
O=C(Nc1nc(-c2ccccc2)cs1)C1CCCN(S(=O)(=O)c2cccc([N+](=O)[O-])c2)C1 (stereo unspecified),47.8,0.2,.,0.4,0.5,62.0*
CS(=O)(=O)N1CCCC(C(=O)NCc2cccs2)C1 (stereo unspecified),-0.2,-1.3,1.5,1,1,2.9
CNC(=O)Nc1ccccc1C(=O)NCc1ccccc1,36.8,-0.8,.,0.9,0.6,14.5
COc1ccc(C(=O)CSc2nnc(-c3cc(C)cc(C)c3)o2)cc1,62.2*,-1.6,-5.4,1.1,0.4,-13.4
Cc1ccc(NC(=S)Nc2ccc(C(C)C)cc2)cc1S(=O)(=O)N1CCCCCC1,.,-5.2,.,.,.,.
N#CCCn1c(SCC(=O)NCCc2ccc(F)cc2)nc2ccccc21,82.5*,-2.4,-17.2,0.5,0.2,46.8
CCCCNC1C(CC)C(CCC)C(C#N)(C#N)C1(C#N)C#N (stereo unspecified),9.0,-2.2,.,1,0.9,-3.2
Cc1ccc(C2=C/C(=C/c3cccs3)C(=O)O2)cc1,.,-1.9,.,.,.,.
Cc1ccc(C(=O)N[C@H](C(=O)Nc2cc(Cl)cc(Cl)c2)C(C)C)cc1,.,1.5,.,.,.,.
O=C(Nc1ccc(N2CCOCC2)cc1)C1CCCN(S(=O)(=O)c2cccc(C(F)(F)F)c2)C1 (stereo unspecified),63.2*,-3.8,7.6,0.9,0.4,12.1
CC(=O)NC1CC(C)(C)N(OC(C)=O)C(C)(C)C1,17.6,-1.1,-1.2,1,0.8,-3.1
CCCCCC(=O)OC(CN1CCCCC1)CN1CCCC1=O (stereo unspecified),2.0,0.4,.,1,1,-3.1
Cc1cc(C)n(-c2nc3ccccc3nc2N2CCCCCC2)n1,75.2*,-2.0,-2.3,0.8,0.2,16.0
Cc1cccc(N2CCN(C(=O)C(C)n3nc(C)n4c(cc5occc54)c3=O)CC2)c1C (stereo unspecified),8.6,2.2,8.2,0.3,0.9,68.5*
Cc1noc(C)c1COc1ccc(C(=O)NCc2ccccn2)cc1,-13.2,-2.8,22.9,1.2,1.1,-16.4
SMILES,CYP2C19 inh,MRP1 act,MRP resist rev,CYP2C9 activ,CYP2C19 activ,CYP2C9 inh
COc1cc(C(=O)N2CCN(C/C=C/c3ccccc3)CC2)cc(OC)c1OC,.,-4.6,29.0,.,.,.
CCOCc1c(C(=O)OCC(=O)Nc2ccc(C)c(S(=O)(=O)N(C)C)c2)oc2ccccc12,.,-0.1,.,.,.,.
O=C(c1ccc(Br)cc1)N1CCN(S(=O)(=O)c2ccccc2)CC1,70.5*,-0.3,-5.3,0.6,0.3,41.9
CCC(C)NC(=O)CSc1ncccc1C(=O)O (stereo unspecified),-3.6,-0.1,-10.9,1,1,1.7
Cc1ccccc1NS(=O)(=O)c1ccc(OCC(=O)N2CCCCC2)cc1,22.5,-1.3,-1.2,1,0.8,2.2
COCCOC(=O)C1=C(C)NC2=C(C(=O)CC(C)(C)C2)C1c1ccc2c(c1)OCO2 (stereo unspecified),90.1*,-0.3,-6.3,0.2,0.1,81.9*
c1ccc(C(c2ccccc2)N2CCN(c3nc4ccccc4n4cnnc34)CC2)cc1,-12.3,6.7*,-6.2,0.9,1.1,12.2
COc1cccc2cc(C(=O)N3CCN(C45CC6CC(CC(C6)C4)C5)CC3)c(=O)oc12,14.4,-0.8,6.0,0.4,0.9,55.7*
COc1ccc(N2CSC3=C(C#N)C(c4cc(OC)c(OC)cc4OC)CC(=O)N3C2)c(OC)c1 (stereo unspecified),9.0,-4.1,19.6,0.7,0.9,33.6
Nc1c(NCc2ccccc2F)c(=O)[nH]c(=O)n1Cc1ccccc1,63.0*,-1.4,-6.5,0.3,0.4,74.8*
O=C(CN1C(=O)c2cccc3cccc1c23)NCc1ccc2c(c1)OCO2,68.0*,-0.5,3.7,4*,0.3,-299.5
O=C(CN1C(=O)CCSc2ccccc21)Nc1ccc(F)cc1,94.6*,0.5,16.5,0.2,0.1,80.3*
Cc1ccc2occ(CN3CCN(Cc4ccccc4)CC3)c(=O)c2c1,12.7,0.2,.,1.2,0.9,-17.8
COC(=O)c1sc(S(=O)(=O)N2CCCCC2)c(C(=O)OC)c1C,62.4*,-1.6,14.1,0.6,0.4,38.7
Cc1nn(Cc2ccc(C(=O)NC(C)(C)C)o2)c(C)c1Br,50.1*,-0.1,-9.1,0.7,0.5,30.2
O=S(=O)(N1CCCCCC1)N1CCN(S(=O)(=O)N2CCCCC2)CC1,7.8,-1.5,20.4,0.8,0.9,20.0
CC(Sc1nnc(-c2ccc(Cl)cc2Cl)n1Cc1ccccc1)C(=O)Nc1nccs1 (stereo unspecified),43.3,-5.6,-16.6,0.5,0.6,53.5*
Cc1ccc(Cl)cc1NC(=O)CSC(N)=O,72.0*,-1.1,6.0,0.7,0.3,27.2
CCOc1nc(-c2ccccc2Cl)ccc1C#N,19.3,-2.2,.,0.8,0.8,22.7
CCOC(=O)/C=c1\s/c(=C\c2ccc3c(c2)OCCO3)c(=O)n1CC(=O)NCC1CCCO1 (stereo unspecified),73.4*,1.0,3.5,0.4,0.3,57.5*
CCOC(=O)c1[nH]c2ccc(OC)cc2c1NC(C)=O,-15.2,-3.4,-0.6,1.1,1.2,-14.5
COc1ccc(/C=N/n2c(SC)nnc2-c2ccccc2)cc1C,54.1*,-0.8,-39.9,0.7,0.5,32.3
COc1cc(C(=O)N2CCN(c3ccc(C)cc3C)CC2)cc(OC)c1OC,17.9,-4.7,-43.3,0.8,0.8,16.6
Cc1cc(C)n(-c2nc3ccccc3nc2N2CCN(C(=O)c3ccc(Cl)cc3)CC2)n1,48.4,-3.0,32.4,0.4,0.5,60.4*
CC1=C(C)/C(=N/OC(=O)c2cccc([N+](=O)[O-])c2)C=CC1=O,.,-7.6,-15.6,.,.,.
